According to the supplement of paper PMC7156485:
“And” between values parts separate entries of the source, which are not always exact repeats. Identical values can stand only once. ± gives the standard deviation of the averaged measurements.

Key:
Details in all cases: concentration: 10 µM; 24 h
HCC1569 [1] = assay: cell number relative to DMSO (% of DMSO); higher = more cells (less growth inhibition / toxicity)
In short: (§1)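 For HCC1569 and TDF cells, compounds at 10 µM were applied for 24 h at 37 °C in triplicate in 384-well plates. Cells were fixed in 3.7% formaldehyde, stained for H1.0 and with DAPI, and imaged at ×10 over six fields per well. The endpoint, H1.0 nuclear intensity or cell number, is shown as percent of the plate control using the median of replicates. Positional effects were smoothed for HCC1569 only.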

TDF [2] = assay: as above
In short: as §1

TDF [3] = assay: H1.0 immunofluorescence intensity relative to DMSO (% of DMSO); higher = stronger H1.0 induction, active = 120 or more
In short: as §1

HCC1569 [4] = assay: H1.0 immunofluorescence intensity relative to DMSO (% of DMSO); higher = stronger H1.0 induction, active = 140 or more
In short: as §1
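Wherever H1.0 immunofluorescence intensity relative to DMSO is given: TDF is a line of transformed human dermal fibroblasts of mesenchymal origin.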
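Wherever cell number relative to DMSO is given: TDF denotes transformed human dermal fibroblasts of mesenchymal origin.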

## CC(C)C1(NC(=O)C2CC3c4cccc5[nH]cc(c45)CC3N(C)C2)OC2(O)C3CCCN3C(=O)C(Cc3ccccc3)N2C1=O (configuration not stated) [Dihydroergocristine]
HCC1569 [1]
  cell number: 104
TDF [2]
  cell number: 100
TDF [3]
  H1.0 immunofluorescence intensity: 90.4 (inactive)
HCC1569 [4]
  H1.0 immunofluorescence intensity: 117 (inactive)

## Cc1cc2c(C(C)C)c(O)c(O)c(C=O)c2c(O)c1-c1c(C)cc2c(C(C)C)c(O)c(O)c(C=O)c2c1O [Gossypol]
HCC1569 [1]
  cell number: 80.6 ± 22
TDF [2]
  cell number: 99.6 ± 5.5
TDF [3]
  H1.0 immunofluorescence intensity: 92.2 (inactive)
HCC1569 [4]
  H1.0 immunofluorescence intensity: 103 (inactive)

## O=C1CSC(c2ccccc2Cl)c2cc(Cl)ccc2N1 (configuration not stated)
HCC1569 [1]
  cell number: 103
TDF [2]
  cell number: 105
TDF [3]
  H1.0 immunofluorescence intensity: 95.3 (inactive)
HCC1569 [4]
  H1.0 immunofluorescence intensity: 115 (inactive)

## CCC1C(C)=NN=C(c2ccc(OC)c(OC)c2)c2cc(OC)c(OC)cc21 (configuration not stated)
HCC1569 [1]
  cell number: 93.8
TDF [2]
  cell number: 103
TDF [3]
  H1.0 immunofluorescence intensity: 93.1 (inactive)
HCC1569 [4]
  H1.0 immunofluorescence intensity: 90.9 (inactive)

## COC1C(O)C(C)OC(OC2C(Oc3cccc4c(O)c5c(=O)oc6ccc(C)c7c(=O)oc(c34)c5c67)OC(C)C(O)C2O)C1O (configuration not stated) [Chartreusin]
HCC1569 [1]
  cell number: 105
TDF [2]
  cell number: 99.3
TDF [3]
  H1.0 immunofluorescence intensity: 100 (inactive)
HCC1569 [4]
  H1.0 immunofluorescence intensity: 108 (inactive)

## CC12Cc3cn[nH]c3CC1CCC1C2CCC2(C)C1CCC2(C)O (configuration not stated) [Stanozolol]
HCC1569 [1]
  cell number: 94.4
TDF [2]
  cell number: 99.5
TDF [3]
  H1.0 immunofluorescence intensity: 97.2 (inactive)
HCC1569 [4]
  H1.0 immunofluorescence intensity: 87.3 (inactive)

## CC(=O)OCC1=C(C(=O)[O-])N2C(=O)C(NC(=O)CCCC(N)C(=O)[O-])C2SC1.[Zn+2] (configuration not stated) [Cephalosporin C zinc salt]
HCC1569 [1]
  cell number: 101
TDF [2]
  cell number: 101
TDF [3]
  H1.0 immunofluorescence intensity: 97.3 (inactive)
HCC1569 [4]
  H1.0 immunofluorescence intensity: 90.8 (inactive)

## O=C1NC(=O)c2c1c1c3ccccc3n3c1c1c2c2ccccc2n1C1CCC3O1
HCC1569 [1]
  cell number: 77.9 and 77.4
TDF [2]
  cell number: 74.9 and 76.9
TDF [3]
  H1.0 immunofluorescence intensity: 105 (inactive) and 100 (inactive)
HCC1569 [4]
  H1.0 immunofluorescence intensity: 126 (inactive) and 107 (inactive)

## NCC(CP(=O)(O)O)c1ccc(Cl)cc1 (configuration not stated) [Phaclofen]
HCC1569 [1]
  cell number: 106
TDF [2]
  cell number: 100
TDF [3]
  H1.0 immunofluorescence intensity: 95.8 (inactive)
HCC1569 [4]
  H1.0 immunofluorescence intensity: 79.9 (inactive)

## NCCCNCCSP(=O)(O)O [Amifostine]
HCC1569 [1]
  cell number: 102.2 ± 1
TDF [2]
  cell number: 104 ± 2.8
TDF [3]
  H1.0 immunofluorescence intensity: 91.8 (inactive)
HCC1569 [4]
  H1.0 immunofluorescence intensity: 98.1 (inactive)

## CCC(C(=O)O)C1OC(C(C)C(O)C(C)C(=O)C(CC)C2OC3(C=CC(O)C4(CCC(C)(C5CCC(O)(CC)C(C)O5)O4)O3)C(C)CC2C)C(C)CC1C (configuration not stated) [Narasin]
HCC1569 [1]
  cell number: 67.3
TDF [2]
  cell number: 84.4
TDF [3]
  H1.0 immunofluorescence intensity: 112 (inactive)
HCC1569 [4]
  H1.0 immunofluorescence intensity: 159 (active)

## CC(O)C(C)OC(=O)C1CC2c3cccc4c3c(cn4C(C)C)CC2N(C)C1.O=C(O)C=CC(=O)O (configuration not stated) [LY-53,857 maleate]
HCC1569 [1]
  cell number: 107
TDF [2]
  cell number: 107
TDF [3]
  H1.0 immunofluorescence intensity: 96.5 (inactive)
HCC1569 [4]
  H1.0 immunofluorescence intensity: 90.5 (inactive)

## Br.Br.CN(C)CCN(C)CCc1ccc(Cl)c(Cl)c1
HCC1569 [1]
  cell number: 96.6
TDF [2]
  cell number: 102
TDF [3]
  H1.0 immunofluorescence intensity: 102 (inactive)
HCC1569 [4]
  H1.0 immunofluorescence intensity: 110 (inactive)

## CC(=O)NBr [N-Bromoacetamide]
HCC1569 [1]
  cell number: 105
TDF [2]
  cell number: 101
TDF [3]
  H1.0 immunofluorescence intensity: 96.8 (inactive)
HCC1569 [4]
  H1.0 immunofluorescence intensity: 90.3 (inactive)

## COc1cc(C2c3cc4c(cc3C(O)C3COC(=O)C23)OCO4)cc(OC)c1O (configuration not stated) [4'-Demethylpipodophyllotoxin]
HCC1569 [1]
  cell number: 59.6
TDF [2]
  cell number: 12.7
TDF [3]
  H1.0 immunofluorescence intensity: 157 (active)
HCC1569 [4]
  H1.0 immunofluorescence intensity: 132 (inactive)

## CC1CCCC(O)CCCCCc2cc(O)cc(O)c2C(=O)O1 (configuration not stated)
HCC1569 [1]
  cell number: 102
TDF [2]
  cell number: 93.5
TDF [3]
  H1.0 immunofluorescence intensity: 91.8 (inactive)
HCC1569 [4]
  H1.0 immunofluorescence intensity: 99.2 (inactive)

## Cl.Cl.Cn1cnc(CCN)c1 [1-Methylhistamine dihydrochloride]
HCC1569 [1]
  cell number: 98.1
TDF [2]
  cell number: 110
TDF [3]
  H1.0 immunofluorescence intensity: 86.4 (inactive)
HCC1569 [4]
  H1.0 immunofluorescence intensity: 95.3 (inactive)

## CN1CC(CO)CC2c3cccc4[nH]cc(c34)CC21 (configuration not stated) [9,10-Dihydrolysergol]
HCC1569 [1]
  cell number: 96.5
TDF [2]
  cell number: 98.2
TDF [3]
  H1.0 immunofluorescence intensity: 102 (inactive)
HCC1569 [4]
  H1.0 immunofluorescence intensity: 92.7 (inactive)

## CCCCCC=CCC=CCC=CCC=CCCCCCC(=O)NCCO [Anandamide (22:4,n-6)]
HCC1569 [1]
  cell number: 102
TDF [2]
  cell number: 104
TDF [3]
  H1.0 immunofluorescence intensity: 102 (inactive)
HCC1569 [4]
  H1.0 immunofluorescence intensity: 98.3 (inactive)

## OC1CN2CCC(O)C2C(O)C1O (configuration not stated) [Castanospermine]
HCC1569 [1]
  cell number: 100
TDF [2]
  cell number: 104
TDF [3]
  H1.0 immunofluorescence intensity: 89.5 (inactive)
HCC1569 [4]
  H1.0 immunofluorescence intensity: 90.4 (inactive)

## C=CCN1CCC23CCCCC2C1Cc1ccc(O)cc13.O=C(O)C(O)C(O)C(=O)O (configuration not stated) [Levallorphan tartrate]
HCC1569 [1]
  cell number: 99.1
TDF [2]
  cell number: 118
TDF [3]
  H1.0 immunofluorescence intensity: 90.1 (inactive)
HCC1569 [4]
  H1.0 immunofluorescence intensity: 100 (inactive)

## Cc1nccc2c1[nH]c1ccccc12 [Harmane]
HCC1569 [1]
  cell number: 100 ± 0.98
TDF [2]
  cell number: 106 ± 11
TDF [3]
  H1.0 immunofluorescence intensity: 97 (inactive)
HCC1569 [4]
  H1.0 immunofluorescence intensity: 96.7 (inactive)

## C=C(C)C1CNC(C(=O)O)C1CC(=O)O (configuration not stated) [Kainic acid]
HCC1569 [1]
  cell number: 103 ± 3.2
TDF [2]
  cell number: 108 ± 3
TDF [3]
  H1.0 immunofluorescence intensity: 92.5 (inactive)
HCC1569 [4]
  H1.0 immunofluorescence intensity: 88.9 (inactive)
